Test [1] deals with Thyrotropin receptor (Homo sapiens) (UniProt P16473). Kind of test: qHTS assay to identify small molecule antagonists of the thyroid stimulating hormone receptor (TSHR) signaling pathway (AID 1259385; calls by dose curve; also: nearly all actives have a fitted effect of over 20% in size). The gist of the method: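 TSHR-HEK293 cells (800/well) plated 18 h, then compounds with Ro20-1724 and TSH at 1.5 ng/mL final, 30 min at room temperature. cAMP quantified by HTRF (cAMP-d2/anti-cAMP-cryptate, 1 h); 15 concentrations in triplicate.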
For orientation: Quantitative high-throughput screening tests each substance at several concentrations.

Test [2] in a line: qHTS assay to identify small molecule agonists of the estrogen receptor alpha (ER-alpha) signaling pathway in the presence of an antagonist - cell viability counter screen (AID 1259386).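 Also: cells exposed to compounds for 22 h at 37 °C before the viability read; nearly all actives have a fitted effect of over 30% in size.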 Also: potency is read from the fitted curve at half-maximal effect. In short, it runs like this: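 Cytotoxicity was measured in parallel with the ERE-luciferase agonist screen, in the same wells. The cells were VM7Luc4E2, which endogenously express ER-alpha, and treatment was with compounds plus 10.0nM ICI-182,780 for 22hr.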

The target in test [3] is Progesterone receptor (Homo sapiens) (UniProt P06401). Kind of test: qHTS assay to identify small molecule agonists of the progesterone receptor (PR) signaling pathway (AID 1346784; calls by dose curve; also: nearly all actives have a fitted effect of over 30% in size). In short, it runs like this:
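Agonist mode, quantitative HTS format in a HEK 293T line expressing a UAS-controlled beta-lactamase reporter; 16 hr compound exposure at 37C in 2% charcoal-stripped FBS, then LiveBLAzer B/G FRET fluorescence.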

The nature of test [4]: qHTS assay to identify small molecule antagonists of the progesterone receptor (PR) signaling pathway - cell viability counter screen (AID 1346798). Also: series mostly up to about 92 µM; nearly all actives have a fitted effect of over 50% in size. The gist of the method: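 Same-well multiplex: after 16 hr at 37C with compound and R5020 stimulation, HEK293T cells carrying a UAS-bla reporter received LiveBLAzer substrate (2 hr RT), then CellTiter-Glo (30 min RT) for luminescent viability.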

A short description of test [5]: qHTS assay to identify small molecule agonists of the progesterone receptor (PR) signaling pathway - cell viability counter screen (AID 1346799; calls by dose curve; also: nearly all actives have a fitted effect of over 45% in size). In short, it runs like this:
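Counter screen for cytotoxicity: compound-treated PR-UAS-bla HEK293T cells (16 hr, 37C, 5% CO2) were assayed with CellTiter-Glo, luminescence measured after 30 min at room temperature.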

Test [6] in a line: qHTS assay to identify small molecule antagonists of the TGF-beta/Smad signaling pathway - cell viability counter screen (AID 1346824). Also: nearly all actives have a fitted effect of over 50% in size. In short, it runs like this:
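SBE-bla HEK 293T cells, incubated overnight, then compound plus 0.25 ng/mL TGF-beta1 (stock added) for 5 hr at 37 C. Viability was read in the same wells by CellTiter-Glo luminescence after 30 min at room temperature.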

The nature of test [7]: qHTS assay to identify small molecule agonists of the TGF-beta/Smad signaling pathway (AID 1346859; active = well fitted activation curve with a large enough effect in the signal ratio in the repeat runs, not every such curve was filed as active; the % refers to the signal ratio; also: series mostly up to about 77 µM). The gist of the method:
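Smad-responsive beta-lactamase reporter cells (HEK 293T) received compounds from DMSO stocks after overnight attachment, were incubated 5 hr, then treated 2 hr with FRET substrate before dual-emission fluorescence measurement (405 nm excitation).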

The target of test [8] is Thyrotropin-releasing hormone receptor (Homo sapiens) (UniProt P34981). Kind of test: qHTS assay to identify small molecule antagonists of the thyrotropin-releasing hormone receptor (TRHR) signaling pathway (AID 1346877; active = well fitted inhibition curve with a large enough effect in the repeat runs, not every such curve was filed as active; also: series mostly up to about 51 µM). The gist of the method: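 Antagonism is measured as suppression of the calcium response to 1 nM TRH in TRHR-HEK293 cells that have been dye-loaded for 2 h at 37 °C after overnight plating. Each compound is tested at 15 concentrations in triplicate.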

Test [9] shares this target. As to the kind of experiment: qHTS assay to identify small molecule agonists of the thyrotropin-releasing hormone receptor (TRHR) signaling pathway (AID 1346891; calls by dose curve;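 also: HEK293 cells expressing TRHR with calcium dye readout; series mostly up to about 58 µM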). In short, it runs like this: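 Agonist-mode calcium mobilisation screen: TRHR-transfected HEK293 cells cultured overnight (18 h), dye-loaded for 2 h at 37 °C, exposed to compounds, and monitored by fluorescence for 3 min.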

Test [10] is described as follows: Human pregnane X receptor (PXR) small molecule agonists, qHTS cell viability counter screen (AID 1346977). Also: nearly all actives have a fitted effect of over 50% in size. Also: potency is read from the fitted curve at half-maximal effect. In short, it runs like this: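 Measures live-cell protease fluorescence (CellTiter-Fluor) in PXR-Luc HepG2 cells treated 24hr with compounds at 37C. Cells had 5hr to attach before pin transfer of DMSO solutions.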
Test [11] is described as follows: Caspase-3/7 induction in HepG2 cells by small molecules, qHTS assay (AID 1346978). Also: nearly all actives have a fitted effect of over 15% in size. In short, it runs like this: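 Wild-type HepG2 cells, 2,000/well, settled 5 hr at 37 C and 5% CO2, then compound-treated for 17 hr; caspase-3/7 activity read by luminescent Caspase-Glo 3/7 after 30 min at room temperature.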
The nature of test [12]: Caspase-3/7 induction in CHO-K1 cells by small molecules, qHTS cell viability counter screen (AID 1346979). Also: nearly all actives have a fitted effect of over 35% in size. Also: potency is read from the fitted curve at half-maximal effect. The gist of the method: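 In the same wells as the caspase read, viability of compound-treated wild-type CHO-K1 cells was assessed using CellTiter-Fluor, added after 16hr at 37C and measured by fluorescence following 1hr further incubation.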
Test [13] in a line: Caspase-3/7 induction in CHO-K1 cells by small molecules, qHTS assay (AID 1346980). Also: nearly all actives have a fitted effect of over 15% in size. The gist of the method: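 Wild-type CHO-K1 cells exposed to compounds for 17hr at 37 C, 5% CO2. Caspase-3/7 activity then measured by Caspase-Glo 3/7 luminescence after 30min at room temperature.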
Test [14] in a line: Caspase-3/7 induction in HepG2 cells by small molecules, qHTS cell viability counter screen (AID 1346981). Also: nearly all actives have a fitted effect of over 30% in size. Also: potency is read from the fitted curve at half-maximal effect. In short, it runs like this:
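Cell viability is measured as a cytotoxicity counter screen alongside the Caspase-Glo 3/7 readout in identical wells. Wild-type HepG2 cells are treated with test compounds for 16 hr at 37 C before CellTiter-Fluor addition and a 1-hr incubation.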

Test [15] deals with Nuclear receptor subfamily 1 group I member 2 (Homo sapiens) (UniProt O75469). Kind of test: Human pregnane X receptor (PXR) small molecule agonists, qHTS assay (AID 1346982). Also: nearly all actives have a fitted effect of over 35% in size. Also: potency is read from the fitted curve at half-maximal effect. The gist of the method:
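Cells: HepG2 stably carrying PXR-Luc. Medium held 5% charcoal-stripped FBS. Compounds in DMSO added after 5 hr plating, incubated 24 hr, then luminescence quantified with ONE-Glo.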

Test [16] has as its target Progesterone receptor (Homo sapiens) (UniProt P06401). As to the kind of experiment: qHTS assay to identify small molecule antagonists of the progesterone receptor (PR) signaling pathway (AID 1346795; active = well fitted inhibition curve with a large enough effect in the signal ratio in the repeat runs, not every such curve was filed as active; the % refers to the signal ratio; also: potency is read from the fitted curve at half-maximal effect). In short, it runs like this:
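HEK293T PR-UAS-bla reporter cells in charcoal-stripped serum (2%) received compound after a 6 hr settling period, followed by R5020 agonist at 1 nM final; 16 hr incubation preceded the FRET substrate step and fluorescence measurement.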

Test [17] is described as follows: qHTS assay to identify small molecule agonists of the TGF-beta/Smad signaling pathway - cell viability counter screen (AID 1346829). Also: top concentration of the series differs between compounds; nearly all actives have a fitted effect of over 45% in size. In short, it runs like this: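 Compound-treated SBE-bla HEK 293T cells (5 hr, 37 C) were assessed for viability with CellTiter-Glo in parallel with the reporter read.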
The target in test [18] is Nuclear receptor subfamily 1 group I member 2 (Rattus norvegicus) (UniProt Q9R1A7). Kind of test: Rat pregnane X receptor (rPXR) activation by small molecules, qHTS assay (AID 1346983). Also: nearly all actives have a fitted effect of over 20% in size. The following applies: rPXR luciferase reporter cells, One-Glo luminescence, 24 h; max activation: stronger effect = higher value. In short, it runs like this:
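Cell-based rPXR activation assay: rPXR cells, 2,000 per well, rested 5hr at 37 C, then exposed to compounds in DMSO for 24 hr at 37 C. Luciferase activity read by One-Glo luminescence after 30 min at room temperature.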

Test [19] concerns the target Nuclear receptor subfamily 1 group I member 2 (Homo sapiens) (UniProt O75469). As to the kind of experiment: CYP3A4 induction through human pregnane X receptor (PXR) by small molecules, qHTS assay (AID 1346984). Also: nearly all actives have a fitted effect of over 40% in size. The gist of the method:
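Quantitative HTS in DPX-2 cells, i.e. HepG2 transfected with PXR response element and CYP3A4-promoter luciferase. Compounds in DMSO incubated 24hr at 37C; then P450-Glo CYP3A4 substrate, 3uM final, 3hr; One-Glo luminescence.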

The target is the same in test [20]. Kind of test: Human pregnane X receptor (PXR) activation by small molecules, qHTS assay (AID 1346985). Also: nearly all actives have a fitted effect of over 40% in size. The gist of the method:
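DPX-2 cells (HepG2 co-transfected with a PXR response element and a CYP3A4-promoter luciferase construct) were seeded at 2,000 per well, rested 5 hr at 37C, then exposed to DMSO-dissolved compounds for 24 hr. Activation was read as luciferase luminescence.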

Each structure is given as a SMILES string. Where “and” joins values, the source holds several entries; their conditions need not be identical. Equal values may be shown once. Inconclusive results are not listed. More than one record can exist for a structure, and the calls need not agree. Calls of active or inactive are those of the source. Unless noted, calls follow the shape of the dose curve; as a rule, active = well fitted curve in the direction sought with a large enough effect in the repeat runs; inconclusive = weak or mixed curves; inactive = no such curve, though single readings can be large; an effect the other way counts as inactive or inconclusive.
% is scaled to controls: 0 for no effect and ±100 for the full control effect.

Thyrotropin-releasing hormone receptor (Homo sapiens), sequence (P34981 whole entry, looked up): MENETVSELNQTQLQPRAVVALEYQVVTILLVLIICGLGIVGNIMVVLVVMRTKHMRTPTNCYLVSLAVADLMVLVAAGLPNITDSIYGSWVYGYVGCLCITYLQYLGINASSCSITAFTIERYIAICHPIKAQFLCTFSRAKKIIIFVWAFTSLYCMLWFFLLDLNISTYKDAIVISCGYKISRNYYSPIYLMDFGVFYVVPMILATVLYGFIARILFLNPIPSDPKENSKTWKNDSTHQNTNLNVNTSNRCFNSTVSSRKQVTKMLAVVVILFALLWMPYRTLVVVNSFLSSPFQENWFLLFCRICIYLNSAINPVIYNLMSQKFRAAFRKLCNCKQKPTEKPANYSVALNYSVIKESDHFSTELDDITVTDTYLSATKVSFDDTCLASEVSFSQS
Progesterone receptor (Homo sapiens), sequence (P06401 whole entry, looked up): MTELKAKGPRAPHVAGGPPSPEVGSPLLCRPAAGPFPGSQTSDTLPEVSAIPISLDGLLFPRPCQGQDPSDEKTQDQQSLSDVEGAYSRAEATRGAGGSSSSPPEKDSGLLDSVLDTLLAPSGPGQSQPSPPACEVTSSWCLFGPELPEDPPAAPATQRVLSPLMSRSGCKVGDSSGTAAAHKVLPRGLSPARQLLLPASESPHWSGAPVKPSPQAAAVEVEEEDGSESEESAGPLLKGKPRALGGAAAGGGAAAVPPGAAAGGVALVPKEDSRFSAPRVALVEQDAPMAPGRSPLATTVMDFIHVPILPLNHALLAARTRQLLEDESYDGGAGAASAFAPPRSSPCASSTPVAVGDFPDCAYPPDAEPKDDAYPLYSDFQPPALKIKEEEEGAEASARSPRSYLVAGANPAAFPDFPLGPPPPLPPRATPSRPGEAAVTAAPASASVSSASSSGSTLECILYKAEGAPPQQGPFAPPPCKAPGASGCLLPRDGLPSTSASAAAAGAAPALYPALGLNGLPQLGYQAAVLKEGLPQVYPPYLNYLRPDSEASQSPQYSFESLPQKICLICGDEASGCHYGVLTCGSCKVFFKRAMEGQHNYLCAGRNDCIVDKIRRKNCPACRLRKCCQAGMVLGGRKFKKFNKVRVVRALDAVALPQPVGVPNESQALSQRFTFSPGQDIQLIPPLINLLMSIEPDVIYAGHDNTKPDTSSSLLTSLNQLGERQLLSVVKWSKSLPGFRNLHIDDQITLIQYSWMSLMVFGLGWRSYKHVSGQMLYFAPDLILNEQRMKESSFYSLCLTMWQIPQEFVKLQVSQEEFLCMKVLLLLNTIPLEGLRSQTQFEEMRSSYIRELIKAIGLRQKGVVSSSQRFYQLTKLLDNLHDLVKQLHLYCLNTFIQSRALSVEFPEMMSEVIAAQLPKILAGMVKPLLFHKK
Thyrotropin receptor (Homo sapiens), sequence (P16473 whole entry, looked up): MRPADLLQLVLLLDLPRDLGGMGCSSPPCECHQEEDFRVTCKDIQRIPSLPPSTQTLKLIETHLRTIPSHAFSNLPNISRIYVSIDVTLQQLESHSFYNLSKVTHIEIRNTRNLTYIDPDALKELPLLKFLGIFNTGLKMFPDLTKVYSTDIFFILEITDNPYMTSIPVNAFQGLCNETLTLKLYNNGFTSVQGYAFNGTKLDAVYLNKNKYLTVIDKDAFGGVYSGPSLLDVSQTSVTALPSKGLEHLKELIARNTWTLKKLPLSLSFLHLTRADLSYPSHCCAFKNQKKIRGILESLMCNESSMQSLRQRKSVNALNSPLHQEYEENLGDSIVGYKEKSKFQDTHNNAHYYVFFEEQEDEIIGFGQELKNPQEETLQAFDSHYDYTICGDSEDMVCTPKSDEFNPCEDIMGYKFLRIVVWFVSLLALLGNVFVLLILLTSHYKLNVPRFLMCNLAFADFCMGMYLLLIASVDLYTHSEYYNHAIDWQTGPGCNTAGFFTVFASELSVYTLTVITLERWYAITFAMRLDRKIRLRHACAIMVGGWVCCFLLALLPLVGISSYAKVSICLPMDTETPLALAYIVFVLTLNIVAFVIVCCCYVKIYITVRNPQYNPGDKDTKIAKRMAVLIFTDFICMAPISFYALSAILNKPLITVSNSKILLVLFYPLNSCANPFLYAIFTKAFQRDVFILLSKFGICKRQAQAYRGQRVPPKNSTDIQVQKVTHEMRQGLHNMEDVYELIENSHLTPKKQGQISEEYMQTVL
Nuclear receptor subfamily 1 group I member 2 (Homo sapiens), sequence (O75469 whole entry, looked up): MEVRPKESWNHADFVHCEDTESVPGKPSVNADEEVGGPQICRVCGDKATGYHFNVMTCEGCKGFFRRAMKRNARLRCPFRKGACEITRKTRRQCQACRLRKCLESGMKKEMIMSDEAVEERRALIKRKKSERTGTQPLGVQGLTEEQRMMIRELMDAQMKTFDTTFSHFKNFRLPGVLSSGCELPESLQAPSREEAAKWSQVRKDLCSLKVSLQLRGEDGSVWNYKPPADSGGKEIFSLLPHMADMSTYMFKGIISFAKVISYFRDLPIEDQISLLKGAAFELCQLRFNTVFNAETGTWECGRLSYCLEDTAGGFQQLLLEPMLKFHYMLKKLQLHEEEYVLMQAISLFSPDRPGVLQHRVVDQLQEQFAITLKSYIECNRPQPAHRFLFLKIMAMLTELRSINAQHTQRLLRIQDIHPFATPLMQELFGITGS
Nuclear receptor subfamily 1 group I member 2 (Rattus norvegicus), sequence (Q9R1A7 whole entry, looked up): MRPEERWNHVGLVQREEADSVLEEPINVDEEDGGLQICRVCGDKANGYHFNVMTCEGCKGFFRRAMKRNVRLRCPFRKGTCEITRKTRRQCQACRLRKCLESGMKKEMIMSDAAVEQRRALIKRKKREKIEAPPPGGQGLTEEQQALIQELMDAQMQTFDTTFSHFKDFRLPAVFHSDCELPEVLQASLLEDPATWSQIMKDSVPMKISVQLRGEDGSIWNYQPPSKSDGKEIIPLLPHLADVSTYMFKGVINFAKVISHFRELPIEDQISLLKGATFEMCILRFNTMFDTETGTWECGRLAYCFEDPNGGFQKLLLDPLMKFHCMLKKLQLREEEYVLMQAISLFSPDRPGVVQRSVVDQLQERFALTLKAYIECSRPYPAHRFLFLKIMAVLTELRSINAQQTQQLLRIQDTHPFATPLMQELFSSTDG

For the compound `CCCCOC(=O)c1ccccc1C(=O)OCc1ccccc1`, the Potency result in test [1], in test [2], in test [3], in [4], in test [5] and in test [6] was “inactive” in each case. Moreover, the Potency result in test [8], in test [9], in [11], in test [12], in [13] and in test [14] was “inactive” each time. In addition, the compound was classed as inactive in [7]. Further, the Potency result in test [10] was “inactive and 48.6 µM (active)”; in test [15] it was “inactive and 21.7 µM (active)”.

`CC1(C)CCC(Cc2ccc(Cl)cc2)C1(O)Cn1cncn1` (configuration not stated): the Potency result in test [1], in test [2], in test [3], in test [5], in [6] and in test [8] was “inactive” in each case. Moreover, the Potency result in test [9], in test [11] and in test [13] was “inactive” each time. Further, the Potency in test [16] was 4.33 µM (active); in [12] it was 68.6 µM (active). Besides, the call in test [7] was inactive.

Consider `Sc1ccccc1Cl`, for which the Potency entry in [1], in test [2], in test [3], in test [16], in [5] and in [6] was “inactive” throughout. Moreover, the Potency result in [17], in test [9], in [10], in test [11], in test [12] and in test [13] was “inactive” each time. Moreover, in test [14], the Potency entry was “inactive”. Besides, in test [7], the call was inactive.

For `Clc1cc(Cl)c(Cl)c(Cl)c1`, the Potency entry in [1], in test [2], in test [3], in test [16], in [5] and in test [6] was “inactive” in each case. Moreover, the Potency result in [17], in test [10], in [11], in test [12], in test [13] and in test [14] was “inactive” each time. Further, the Potency entry in test [15] is “inactive”. Further, the compound was called inactive in test [7].

Turning to `NCCCNCCCN`, the Potency result in [1], in test [2], in test [3], in test [16], in test [5] and in test [6] was “inactive” in each case. The Potency result in [17], in test [9], in test [10], in test [11], in test [12] and in test [13] was “inactive” throughout. For the same compound, the Potency entry in [14] was “inactive”. For the same compound, the result in [7] was inactive.

Take `C=CC(=O)OCC(C)O` (configuration not stated): the Potency entry in test [1], in test [2], in [3], in test [16], in test [5] and in test [6] was “inactive” throughout. For the same compound, the Potency result in [17], in test [8], in test [10], in [11], in [13] and in test [14] was “inactive” each time. The Potency result in test [15] is “inactive”. Moreover, the call in test [7] was inactive.

On to `CCCCc1c(C)nc(NCC)nc1OS(=O)(=O)N(C)C`, for which the Potency entry in [1], in test [3], in test [6], in [17], in test [8] and in [9] was “inactive” throughout. The Potency result in test [11] and in test [13] was “inactive” in each case. Moreover, the Potency in test [2] was 48.6 µM (active); in [16] it was 27.3 µM (active); in [10], 61.1 µM (active); in test [12], 61.1 µM (active); in test [14] it was 61.1 µM (active); in test [15], 9.69 µM (active). The compound was classed as inactive in test [7].

Consider `O=[N+]([O-])C(Br)(CO)CO`, for which the Potency result in test [1], in test [2], in test [3], in test [16], in test [5] and in [6] was “inactive” in each case. The Potency result in test [17], in [8], in [9], in test [10], in test [11] and in [13] was “inactive” throughout. Also, the Potency result in test [14], in test [15], in test [19] and in test [20] was “inactive” each time. Moreover, the result in test [7] was inactive. The Potency in test [12] is 61.1 µM (active). The max activation in test [18] was -5.03% (inactive).

These data come from PubChem BioAssay (Tox21).
